Results filed as inconclusive are left out. Entries that show only a call come without a potency. Values without a mark were called inactive. The source made the active and inactive calls. Calls follow the shape of the dose curve; as a rule, active = well fitted inhibition curve with a large enough effect; inconclusive = small, poorly fitted or top-dose-only effect; inactive = flat fitted curve, though single readings scatter.
biological target: Calcium and integrin-binding protein 1 (Homo sapiens) (UniProt Q99828); experiment: Primary qHTS for Identification of Calcium Integrin Binding Protein 1 (CIB1) Competitor (AID 1508620); details: CIB1-GST / FITC-alphaIIb peptide fluorescence polarization; series mostly up to 114 µM; as to activity change, negative = inhibition: top concentration of the series differs between compounds
Sequence (Q99828 whole entry, looked up): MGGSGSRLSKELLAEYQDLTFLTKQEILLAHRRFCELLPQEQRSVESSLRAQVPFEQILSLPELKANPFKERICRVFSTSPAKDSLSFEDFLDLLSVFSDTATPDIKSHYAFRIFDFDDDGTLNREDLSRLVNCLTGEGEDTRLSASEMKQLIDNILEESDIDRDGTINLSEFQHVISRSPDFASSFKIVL
Method in brief: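 Fluorescence polarization competition: GST-tagged CIB1 (1 uM final) preincubated with compound 15 min at room temperature, then FITC-labelled alphaIIb peptide (100 nM final) added. After 15 min at room temperature, polarization read at Ex 480/Em 540.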
Potency is read from the fitted curve at half-maximal effect.

| SMILES | Potency | activity change, negative = inhibition |
| --- | --- | --- |
| Cc1nn(-c2ccccc2)c(C)c1/C=N/N1CCN(Cc2ccccc2)CC1 | inactive | – |
| N[C@@H](Cn1ccc(=O)c(O)c1)C(=O)O | – | 2.21% [at 12.4 µM] |
| CCCC(=O)c1cc(O)c(O)cc1O | 112 µM (active) | – |
| CC(C)(C)C(=O)OCOC(=O)C1N2C(=O)CC2S(=O)(=O)C1(C)C (centres undefined) | inactive | – |
| COc1ccccc1N1CCN(CCN2C(=O)CC3(CCCC3)CC2=O)CC1 | inactive | – |
| O=C1NC(c2cccc([N+](=O)[O-])c2)=CCN1c1ccccc1O | inactive | – |
| Oc1cccc2[nH]ccc12 | inactive | – |
| O=C1NC(=O)/C(=C/c2ccc3c(c2)OC(F)(F)O3)S1 | inactive | – |
| Brc1ccc([C@H]2CN3CCSC3=N2)cc1 | inactive | – |
| CCCCC/C=C\C/C=C\CCCCCCCC(=O)NC(C)c1ccccc1 (centres undefined) | inactive | – |
| CN(C)[C@@H]1C(=O)C(C(N)=O)=C(O)[C@@]2(O)C(=O)C3=C(O)c4c(O)cccc4C[C@H]3C[C@@H]12 | inactive | – |
| CCCCCCOC(=O)NC(=N)c1ccc(NCc2nc3cc(C(=O)N(CCC(=O)OCC)c4ccccn4)ccc3n2C)cc1 | inactive | – |
| CCN(CC)CCOc1ccc(/C(=C(\Cl)c2ccccc2)c2ccccc2)cc1 | inactive | – |
| Cc1ccc(-c2ccccc2C#N)cc1 | inactive | – |
| O=[N+]([O-])c1cncn1CCN1CCOCC1 | inactive | – |
| CCCC(=O)OCOC(=O)C1=C(C)NC(C)=C(C(=O)OC)C1c1cccc(Cl)c1Cl (centres undefined) | inactive | – |
| O=C(O)c1ccc(OCCN2CCCCC2)cc1 | inactive | – |
| N#CSCC(=O)O | inactive | – |
| Nc1cc(C(F)(F)F)ccc1S | 28.2 µM (active) | – |

— PubChem BioAssay (NCATS)
